In experiment [1] the target is T1, Casein kinase II (Homo sapiens) (UniProt P67870+P68400+P19784). Conditions: at 1 µM.
Experiment [2] deals with T1, Casein kinase II (Homo sapiens). Conditions: at 10 µM.
The target of experiment [3] is Casein kinase II subunit alpha' (Homo sapiens) (UniProt P19784). Conditions: at 1 µM.
Experiment [4] shares this target. The settings on record: at 10 µM.
For experiment [5], the target named is Dual specificity protein kinase CLK2 (Homo sapiens) (UniProt P49760). Conditions: at 1 µM.
Sequence of Dual specificity protein kinase CLK2 (Homo sapiens) (P49760 whole entry, looked up): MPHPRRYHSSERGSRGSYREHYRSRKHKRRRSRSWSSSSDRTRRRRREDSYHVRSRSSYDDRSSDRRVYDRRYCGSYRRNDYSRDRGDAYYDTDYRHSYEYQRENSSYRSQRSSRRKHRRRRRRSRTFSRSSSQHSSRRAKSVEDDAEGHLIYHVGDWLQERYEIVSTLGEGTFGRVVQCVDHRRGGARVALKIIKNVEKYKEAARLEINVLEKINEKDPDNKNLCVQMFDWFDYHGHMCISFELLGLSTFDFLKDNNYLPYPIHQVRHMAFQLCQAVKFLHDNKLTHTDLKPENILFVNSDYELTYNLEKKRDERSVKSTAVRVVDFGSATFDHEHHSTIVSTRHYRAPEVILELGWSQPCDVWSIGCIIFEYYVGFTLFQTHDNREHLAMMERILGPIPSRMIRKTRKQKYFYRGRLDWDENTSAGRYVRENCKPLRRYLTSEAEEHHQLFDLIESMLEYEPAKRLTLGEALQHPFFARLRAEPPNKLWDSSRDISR
For experiment [6] the target is unchanged. The settings on record: at 10 µM.
The target of experiment [7] is Dual specificity protein kinase CLK3 (Homo sapiens) (UniProt P49761). Conditions: at 1 µM.
Sequence of Dual specificity protein kinase CLK3 (Homo sapiens) (P49761 whole entry, looked up): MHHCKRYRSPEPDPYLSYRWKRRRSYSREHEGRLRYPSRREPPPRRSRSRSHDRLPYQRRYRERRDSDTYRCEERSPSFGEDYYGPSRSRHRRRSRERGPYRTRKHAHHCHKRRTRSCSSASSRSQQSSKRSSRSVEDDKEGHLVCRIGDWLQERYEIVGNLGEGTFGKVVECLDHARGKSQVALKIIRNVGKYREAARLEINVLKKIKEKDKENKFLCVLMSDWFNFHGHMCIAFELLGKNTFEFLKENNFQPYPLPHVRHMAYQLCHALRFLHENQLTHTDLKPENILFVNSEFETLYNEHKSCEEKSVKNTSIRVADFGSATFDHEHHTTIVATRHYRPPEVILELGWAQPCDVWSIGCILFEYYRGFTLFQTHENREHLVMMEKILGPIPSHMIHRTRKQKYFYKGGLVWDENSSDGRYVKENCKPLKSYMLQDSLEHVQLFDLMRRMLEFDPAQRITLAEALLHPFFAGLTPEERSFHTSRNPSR
Experiment [8] has the same target. Conditions: at 10 µM.
Experiment [9] concerns the target Tyrosine-protein kinase CSK (Homo sapiens) (UniProt P41240). Conditions: at 1 µM.
For experiment [10] the target is unchanged. The settings on record: at 10 µM.

The structures appear in SMILES notation.

From ChEMBL document CHEMBL2218924, “A broad activity screen in support of a chemogenomic map for kinase signalling research and drug discovery” (Biochem J, 2013) come the findings set out here.

Sequence of Casein kinase II subunit alpha' (Homo sapiens) (P19784 whole entry, looked up): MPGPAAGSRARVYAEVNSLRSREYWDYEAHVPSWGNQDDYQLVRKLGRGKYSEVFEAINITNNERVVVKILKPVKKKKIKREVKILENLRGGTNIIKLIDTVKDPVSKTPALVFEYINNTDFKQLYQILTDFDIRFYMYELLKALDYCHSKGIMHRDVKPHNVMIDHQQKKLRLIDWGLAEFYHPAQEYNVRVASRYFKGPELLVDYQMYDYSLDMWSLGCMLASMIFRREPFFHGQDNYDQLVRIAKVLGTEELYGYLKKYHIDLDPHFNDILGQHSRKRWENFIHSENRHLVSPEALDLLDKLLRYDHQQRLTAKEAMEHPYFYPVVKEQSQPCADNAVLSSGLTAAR
T1 sequence (P19784 whole entry, looked up): as above
T1 sequence (P67870 whole entry, looked up): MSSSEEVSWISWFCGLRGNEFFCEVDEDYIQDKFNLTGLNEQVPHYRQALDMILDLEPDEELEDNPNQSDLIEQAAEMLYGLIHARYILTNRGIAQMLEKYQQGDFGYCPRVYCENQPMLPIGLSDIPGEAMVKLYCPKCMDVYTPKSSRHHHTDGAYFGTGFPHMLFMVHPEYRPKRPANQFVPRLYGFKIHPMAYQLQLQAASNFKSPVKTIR
T1 sequence (P68400 whole entry, looked up): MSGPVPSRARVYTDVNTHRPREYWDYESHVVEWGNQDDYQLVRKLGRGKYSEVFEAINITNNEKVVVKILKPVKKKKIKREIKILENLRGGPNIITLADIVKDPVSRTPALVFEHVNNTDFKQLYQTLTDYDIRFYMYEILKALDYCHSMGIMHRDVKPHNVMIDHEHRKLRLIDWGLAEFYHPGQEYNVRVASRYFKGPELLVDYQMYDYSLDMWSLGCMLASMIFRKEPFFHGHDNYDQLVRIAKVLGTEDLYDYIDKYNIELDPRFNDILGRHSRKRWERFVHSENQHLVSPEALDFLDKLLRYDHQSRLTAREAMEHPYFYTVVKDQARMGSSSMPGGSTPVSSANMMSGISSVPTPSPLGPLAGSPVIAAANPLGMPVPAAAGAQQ
Sequence of Tyrosine-protein kinase CSK (Homo sapiens) (P41240 2-450 limits assumed): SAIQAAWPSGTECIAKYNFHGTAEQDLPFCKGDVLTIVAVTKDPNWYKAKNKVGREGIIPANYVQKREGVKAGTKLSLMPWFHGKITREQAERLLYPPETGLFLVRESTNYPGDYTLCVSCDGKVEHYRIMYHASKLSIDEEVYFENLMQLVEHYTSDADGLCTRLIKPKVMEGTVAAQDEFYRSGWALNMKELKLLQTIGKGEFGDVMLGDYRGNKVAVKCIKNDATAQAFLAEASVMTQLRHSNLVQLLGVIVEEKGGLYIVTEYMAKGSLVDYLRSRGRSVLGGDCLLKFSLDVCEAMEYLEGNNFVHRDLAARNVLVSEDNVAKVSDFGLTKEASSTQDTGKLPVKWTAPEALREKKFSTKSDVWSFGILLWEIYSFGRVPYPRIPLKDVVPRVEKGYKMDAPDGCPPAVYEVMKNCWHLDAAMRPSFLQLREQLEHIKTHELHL

On to `COc1cc2ncnc(Nc3ccc(OCc4ccccc4)cc3)c2cc1OC`, for which the residual activity – broadly, the signal under treatment as a percentage of the control signal – in experiment [1] turned out to be 92%; in [2], 116%; in experiment [3], 121%; in experiment [4], 99%; in [5], 117%; in [6], 93%. Also, the residual activity in [7] is 82%; in [8], 87%; in [9], 84%; in [10] it was 62%.
Take `CCn1cnc2c(Nc3cccc(Cl)c3)nc(N[C@@H]3CCCC[C@@H]3N)nc21`: the residual activity in experiment [1] was determined as 91%; in experiment [2], 57%; in experiment [5] it was 10%; in experiment [6], 4%; in [7], 76%; in [8] it was 30%. The residual activity in [10] worked out at 69%.
`COc1cc(OC)c(/C=C2\C(=O)Nc3ccccc32)c(OC)c1`: the residual activity in experiment [1] was determined as 88%; in [2], 91%; in experiment [3], 94%; in [4], 90%; in [7], 83%; in experiment [8], 81%. Besides, in experiment [10], the residual activity is 99%.
On to `O=C1NC(=O)c2c1c1c3ccccc3n3c1c1c2c2ccccc2n1C1CCC3O1`, for which the residual activity is 63% in experiment [3]; 49% in experiment [4]; 100% in [5]; 92% in [6]; 95% in experiment [7]; 85% in experiment [8].
With `O=[N+]([O-])/C=C/c1ccc2c(c1)OCO2`, the residual activity in [1] was 105%; in experiment [2] it was 126%; in [3], 134%; in experiment [4], 102%; in experiment [5] it was 121%; in experiment [6] it was 101%. Also, the residual activity came to 91% in experiment [7], 112% in [9] and 100% in experiment [10].
With `O=C1Nc2ccc3ncsc3c2/C1=C/c1c[nH]cn1`, the residual activity in experiment [1] is 30%; in experiment [2] it was 1%; in experiment [3], 12%; in experiment [4], -1%; in experiment [5], 8%; in experiment [6], 3%. For the same compound, the residual activity stood at 38% in [7], 3% in [8], 104% in experiment [9] and 96% in [10].
For the compound `CN[C@@H]1C[C@H]2O[C@@](C)([C@@H]1OC)n1c3ccccc3c3c4c(c5c6ccccc6n2c5c31)C(=O)NC4`, the residual activity in experiment [1] was 81%; in experiment [2], 85%; in experiment [3], 83%; in experiment [4], 85%.
Regarding `CC(C)[C@H](CO)Nc1nc(Nc2cccc(Cl)c2)c2ncn(C(C)C)c2n1`, the residual activity in experiment [1] was 99%; in experiment [2] it was 96%; in experiment [5], 8%; in [6], 1%; in [7], 55%; in experiment [8], 11%. Moreover, the residual activity in experiment [10] turned out to be 65%.
Regarding `COc1ccc2c(c[n+](C)c3c4cc5c(cc4ccc23)OCO5)c1OC`, the residual activity in experiment [1] turned out to be 92%; in experiment [2], 110%; in [3], 126%; in [5] it was 120%; in experiment [6] it was 93%; in experiment [7], 74%. Also, the residual activity in [8] amounted to 80%; in experiment [10] it was 95%.
As to `CC(C)(C)c1cc(C=C(C#N)C#N)cc(Br)c1O`, the residual activity was determined as 113% in [1]; 114% in [2]; 121% in [3]; 113% in [4]; 99% in [5]; 103% in [6]. Besides, the residual activity in [7] came to 100%; in experiment [8], 108%; in experiment [9], 103%; in [10] it was 105%.
On to `COc1ccc2c(c1)/C(=C/c1cnc[nH]1)C(=O)N2`, for which the residual activity in [4] amounted to 32%; in experiment [5] it was 50%; in [6], 10%.
For the compound `CCc1nc(-c2ccc(OC)cc2)[nH]c1-c1ccncc1`, the residual activity is 121% in experiment [3]; 100% in experiment [4]; 101% in [5]; 74% in experiment [6]; 123% in experiment [9]; 102% in experiment [10].
Turning to `C[S+]([O-])c1ccc(-c2nc(-c3ccc(F)cc3)c(-c3ccncc3)[nH]2)cc1` (stereo not given), the residual activity in [1] came to 100%; in experiment [2] it was 104%; in [3], 122%; in experiment [4] it was 105%; in experiment [5] it was 114%; in [6], 94%. Moreover, the residual activity was determined as 98% in experiment [7], 98% in experiment [8], 103% in [9] and 98% in [10].
In the case of `N/C(=N\[N+](=O)[O-])N/N=C\c1ccc(-c2cccc([N+](=O)[O-])c2)o1`, the residual activity in [1] was 97%; in [2], 89%; in experiment [7], 93%; in [8], 86%; in experiment [9], 122%; in experiment [10], 100%.
Consider `COC(=O)[C@@]1(O)C[C@H]2O[C@]1(C)n1c3ccccc3c3c4c(c5c6ccccc6n2c5c31)C(=O)NC4`, for which the residual activity amounted to 93% in experiment [1]; 82% in experiment [2]; 108% in experiment [3]; 90% in experiment [4]; 1% in [5]; 4% in [6]. The residual activity in [7] turned out to be 72%; in [8] it was 33%; in experiment [9] it was 71%; in experiment [10], 18%.
Regarding `O=c1[nH]c2ccccc2n1C1CCN(Cc2ccc(-c3nc4cc5[nH]cnc5cc4nc3-c3ccccc3)cc2)CC1`, the residual activity in experiment [1] is 89%; in experiment [2], 101%; in experiment [3], 113%; in [4] it was 95%; in experiment [5], 98%; in experiment [6], 76%. In addition, the residual activity in [8] turned out to be 76%; in experiment [9] it was 112%; in experiment [10], 89%.
As to `c1cc(-c2cnn3cc(-c4ccc(OCCN5CCCCC5)cc4)cnc23)ccn1`, the residual activity in experiment [1] is 82%; in [2] it was 27%; in experiment [3], 26%; in [4], 1%; in experiment [5], 26%; in experiment [6], 3%. Moreover, the residual activity stood at 62% in [7], 23% in [8], 100% in experiment [9] and 64% in experiment [10].
`O=C1c2ccccc2-c2nc3nnnn3nc21`: the residual activity in experiment [3] amounted to 129%; in experiment [4] it was 77%; in [5], 115%; in [6], 107%; in experiment [7], 83%; in experiment [8], 119%. Further, the residual activity came out at 123% in [9] and 115% in [10].
